PubChem BioAssay (Tox21)
Results filed as inconclusive are left out. Active and inactive are the calls of the source. Unless noted, calls come from the whole dose curve; as a rule, active = well fitted curve in the direction sought with a large enough effect in the repeat runs; inconclusive = weak or mixed curves; inactive = no such curve, though single readings can be large; an effect the other way counts as inactive or inconclusive.

How the values were obtained:
[1] = A CellTox Green Cytotoxicity Assay to monitor cytotoxicity in HEK293 cells - 32 hour (AID 1224881); note: nearly all actives have a fitted effect of over 40% in size; note: potency is the fitted concentration of half-maximal effect
Method in brief: (§1)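 Nonlytic real-time cytotoxicity: HEK293 + CellTox Green reagent plated, 5 h preincubation, pintool compound addition (23 nL in DMSO), 37 C for 40 h, fluorescence measured at successive time points.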

[2] = A CellTox Green Cytotoxicity Assay to monitor cytotoxicity in HepG2 cells - 32 hour (AID 1224883); note: nearly all actives have a fitted effect of over 50% in size; note: potency is the fitted concentration of half-maximal effect
Method in brief: (§2)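 Read-out is fluorescence of a cyanine dye excluded from live cells that stains DNA of dead HepG2 cells, with signal proportional to cytotoxicity. Plates were read at 0, 8, 16, 24, 32 and 40 h after compound addition.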

[3] = A CellTox Green Cytotoxicity Assay to monitor cytotoxicity in HEK293 cells - 8 hour (AID 1224884); note: nearly all actives have a fitted effect of over 35% in size; note: potency is the fitted concentration of half-maximal effect
Method in brief: as §1

[4] = qHTS RealTime-Glo MT Cell Viability Assay in HepG2 cells - 16 hour (AID 1224885); note: nearly all actives have a fitted effect of over 50% in size; note: potency is the fitted concentration of half-maximal effect
Method in brief: (§3)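 HepG2 cells were seeded at 600 cells/well together with NanoLuc luciferase and a cell-permeant prosubstrate, preincubated 5 h at 37 C/5% CO2, then pin-dosed with compounds in DMSO. Nonlytic luminescence from viable cells was read at each time point.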

[5] = qHTS RealTime-Glo MT Cell Viability Assay in HEK293 cells - 24 hour (AID 1224886); note: nearly all actives have a fitted effect of over 50% in size; note: potency is the fitted concentration of half-maximal effect
Method in brief: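 HEK293 cells were seeded at 600 cells/well together with NanoLuc luciferase and cell-permeant prosubstrate, preincubated 5 h at 37 C/5% CO2, then given compound in DMSO by pintool. Luminescence from viable-cell prosubstrate reduction was read repeatedly over 40 h.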

[6] = qHTS RealTime-Glo MT Cell Viability Assay in HEK293 cells - 8 hour (AID 1224887); note: nearly all actives have a fitted effect of over 50% in size; note: potency is the fitted concentration of half-maximal effect
Method in brief: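 Cells were seeded together with NanoLuc luciferase and a prosubstrate that viable cells reduce to a luciferase substrate. After a 5 h incubation at 37 C/5% CO2, compounds were added and luminescence was measured repeatedly during 40 h of treatment.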

[7] = A CellTox Green Cytotoxicity Assay to monitor cytotoxicity in HEK293 cells - 16 hour (AID 1224888); note: nearly all actives have a fitted effect of over 35% in size; note: potency is the fitted concentration of half-maximal effect
Method in brief: as §1

[8] = qHTS RealTime-Glo MT Cell Viability Assay in HepG2 cells - 0 hour (AID 1224889); note: nearly all actives have a fitted effect of over 50% in size
Method in brief: as §3

[9] = A CellTox Green Cytotoxicity Assay to monitor cytotoxicity in HepG2 cells - 8 hour (AID 1224890); note: nearly all actives have a fitted effect of over 45% in size; note: potency is the fitted concentration of half-maximal effect
Method in brief: as §2

[10] = qHTS assay to identify small molecule antagonists of the estrogen receptor alpha (ER-alpha) signaling pathway using the BG1 cell line in the presence of 0.1 nM 17-beta-estradiol - cell viability counter screen (AID 1259241); note: nearly all actives have a fitted effect of over 40% in size; note: potency is the fitted concentration of half-maximal effect
Method in brief: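 The cell line endogenously expresses full-length ER-alpha and carries four EREs driving luciferase. Cells are cultured 5 days hormone-free, treated 22 hr with compounds and 0.1 nM estradiol, then viability is read by fluorescence.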

[11] = qHTS assay to identify small molecule antagonists of the androgen receptor (AR) signaling pathway using the MDA cell line in the presence of 0.5 nM R1881 - cell viability counter screen (AID 1259242); note: nearly all actives have a fitted effect of over 45% in size; note: potency is the fitted concentration of half-maximal effect
Method in brief: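 Counter screen for cytotoxicity run in the same wells as the AR antagonist reporter screen: MDA-kb2 cells were treated 16 hr with test compounds and 0.5 nM R1881, then live-cell protease activity was measured by fluorescence.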

[12] = biological target: Estrogen receptor (Homo sapiens) (UniProt P03372); assay: qHTS assay to identify small molecule antagonists of the estrogen receptor alpha (ER-alpha) signaling pathway using the BG1 cell line in the presence of 0.1 nM 17-beta-estradiol (AID 1259244); note: nearly all actives have a fitted effect of over 50% in size; note: potency is the fitted concentration of half-maximal effect
Sequence of Estrogen receptor (Homo sapiens) (P03372 whole entry, looked up): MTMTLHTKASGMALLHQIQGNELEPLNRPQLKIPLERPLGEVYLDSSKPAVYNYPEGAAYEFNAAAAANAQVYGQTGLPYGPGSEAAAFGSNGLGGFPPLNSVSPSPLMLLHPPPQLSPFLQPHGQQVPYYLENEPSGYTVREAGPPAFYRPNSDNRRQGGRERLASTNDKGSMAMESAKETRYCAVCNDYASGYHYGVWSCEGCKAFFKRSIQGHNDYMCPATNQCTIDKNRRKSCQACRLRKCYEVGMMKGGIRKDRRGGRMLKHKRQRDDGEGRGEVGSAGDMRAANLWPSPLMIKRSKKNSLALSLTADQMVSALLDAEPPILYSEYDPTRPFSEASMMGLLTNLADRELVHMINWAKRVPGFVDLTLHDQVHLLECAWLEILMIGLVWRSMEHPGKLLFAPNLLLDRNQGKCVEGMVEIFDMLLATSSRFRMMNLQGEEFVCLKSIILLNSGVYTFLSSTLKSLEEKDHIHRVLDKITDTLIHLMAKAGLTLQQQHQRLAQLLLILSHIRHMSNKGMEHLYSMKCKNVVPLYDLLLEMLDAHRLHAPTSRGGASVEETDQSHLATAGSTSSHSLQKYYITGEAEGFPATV
Method in brief: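 Cells: VM7Luc4E2, endogenous ER-alpha, 4x ERE-luc stable. Pre-culture 5 d, phenol red-free, charcoal-stripped FBS. Plated 24 h, compound + E2 0.1 nM final, 22 h 37C/5% CO2. Readout ONE-Glo luminescence.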

[13] = qHTS assay to identify small molecule HDAC inhibitors - cell viability counter screen (AID 1259365); note: nearly all actives have a fitted effect of over 50% in size; note: potency is the fitted concentration of half-maximal effect
Method in brief: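 Viability readout: CellTiter-Glo luminescence. Wild-type HCT-116 cells, 2hr compound treatment following overnight attachment at 37 C.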

[14] = qHTS assay to identify small molecule agonists of the sonic hedgehog signaling (Shh) pathway - cell viability counter screen (AID 1259366); note: nearly all actives have a fitted effect of over 50% in size; note: potency is the fitted concentration of half-maximal effect
Method in brief: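 Viability measured fluorometrically (CellTiter-Fluor, 1hr, 37C) in 3T3 Gli1-Luc reporter cells after 23hr compound exposure within a 24hr incubation at 37C/5% CO2.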

[15] = qHTS assay to identify small molecule antagonists of the sonic hedgehog signaling (Shh) pathway - cell viability counter screen (AID 1259367); note: nearly all actives have a fitted effect of over 55% in size; note: potency is the fitted concentration of half-maximal effect
Method in brief: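 Seed 3T3 Gli1-Luc cells at 2,000 per well; incubate 4 hr; add compound in DMSO, then conditioned medium; incubate at 37C with 5% CO2; add CellTiter-Fluor after 23 hr; read fluorescence 1 hr later.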

[16] = qHTS assay to identify small molecule agonists of the sonic hedgehog signaling (Shh) pathway (AID 1259368; calls by dose curve; note: nearly all actives have a fitted effect of over 15% in size; note: potency is the fitted concentration of half-maximal effect)
Method in brief: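 3T3Gli1-Luc (NIH/3T3 clone, stable Gli1-Luc); 4 hr pre-incubation, then cpd in DMSO 24 hr, 37 C/5% CO2; luciferase reagent 30 min RT; luminescence.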

[17] = A CellTox Green Cytotoxicity Assay to monitor cytotoxicity in HepG2 cells - 0 hour (AID 1224882); note: nearly all actives have a fitted effect of over 35% in size
Method in brief: as §2

[18] = qHTS assay to identify small molecule phospholipidosis (PLD) inducers (AID 1259344; active = well fitted curve in the direction sought with a large enough effect; an effect the other way counts as inactive or inconclusive)
Method in brief: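 Quantitative HTS in HepG2: compound plus LipidTOX Red dye for 24 h, paraformaldehyde fixation with Hoechst 33342, widefield high-content imaging; amiodarone as positive and DMSO as negative control.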

[19] = qHTS assay to identify small molecule HDAC inhibitors (AID 1259364); note: top concentration of the series differs between compounds; nearly all actives have a fitted effect of over 45% in size
Method in brief: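 Luminescence from a cell-permeant luminogenic class I/II HDAC substrate reports endogenous deacetylase activity in intact HCT-116 cells treated with compounds for 2 h.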

[20] = biological target: Androgen receptor (Homo sapiens) (UniProt P10275); assay: qHTS assay to identify small molecule antagonists of the androgen receptor (AR) signaling pathway using the MDA cell line in the presence of 0.5 nM R1881 (AID 1259243)
Sequence of Androgen receptor (Homo sapiens) (P10275 whole entry, looked up): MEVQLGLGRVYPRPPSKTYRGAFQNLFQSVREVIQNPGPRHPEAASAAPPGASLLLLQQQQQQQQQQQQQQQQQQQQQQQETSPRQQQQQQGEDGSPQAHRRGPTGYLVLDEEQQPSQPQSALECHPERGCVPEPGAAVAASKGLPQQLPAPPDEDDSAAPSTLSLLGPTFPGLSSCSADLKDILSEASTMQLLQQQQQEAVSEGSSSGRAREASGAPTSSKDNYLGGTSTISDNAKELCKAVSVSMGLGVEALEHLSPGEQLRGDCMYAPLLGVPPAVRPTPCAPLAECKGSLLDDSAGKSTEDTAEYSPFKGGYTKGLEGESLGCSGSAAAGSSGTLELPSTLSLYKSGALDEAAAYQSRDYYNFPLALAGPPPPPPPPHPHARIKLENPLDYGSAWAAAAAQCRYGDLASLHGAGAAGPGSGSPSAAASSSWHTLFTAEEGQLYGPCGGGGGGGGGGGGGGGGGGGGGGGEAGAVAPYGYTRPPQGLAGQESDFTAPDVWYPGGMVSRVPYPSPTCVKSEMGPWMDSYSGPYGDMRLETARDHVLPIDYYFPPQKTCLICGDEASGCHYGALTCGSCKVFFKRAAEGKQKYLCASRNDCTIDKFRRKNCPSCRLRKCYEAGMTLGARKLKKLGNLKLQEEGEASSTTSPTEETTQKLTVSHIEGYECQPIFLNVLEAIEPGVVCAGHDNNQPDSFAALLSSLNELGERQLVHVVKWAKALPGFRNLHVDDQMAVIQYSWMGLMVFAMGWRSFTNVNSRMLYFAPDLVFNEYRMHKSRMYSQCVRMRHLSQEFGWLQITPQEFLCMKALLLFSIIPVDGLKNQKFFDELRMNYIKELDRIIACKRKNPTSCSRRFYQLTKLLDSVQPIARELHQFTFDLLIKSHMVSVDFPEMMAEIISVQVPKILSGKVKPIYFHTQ
Method in brief: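 Luciferase luminescence is the read-out: compounds are tested for suppressing 0.5 nM R1881-driven MMTV reporter activity in MDA-kb2 cells after 16 hr at 37C.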

Measured: Potency

CCN(CC)CCN1C(=O)CN=C(c2ccccc2F)c2cc(Cl)ccc21
inactive: [1] | [2] | [3] | [4] | [5] | [6] | [7] | [8] | [9] | [10] | [11] | [12] | [13] | [14] | [15] | [16]

COc1ccc(Cc2nccc3cc(OC)c(OC)cc23)cc1OC
inactive: [1] | [17] | [7] | [8] | [9] | [10] | [18] | [19] | [13] | [15] | [16]
active: [5] 4.77 µM | [6] 4.77 µM

O=C1C[C@@H]2OCC=C3CN4CC[C@]56c7ccccc7N1[C@H]5[C@H]2[C@H]3C[C@H]46
inactive: [1] | [17] | [3] | [4] | [7] | [8] | [11] | [18] | [19] | [13] | [16]

COC(=O)N(OC)c1ccccc1COc1ccn(-c2ccc(Cl)cc2)n1
active: [11] 2.17 µM | [12] 0.686 µM
inactive: [1] | [2] | [3] | [4] | [7] | [8] | [9] | [13] | [14] | [15] | [16]

Nc1ccc(N=Nc2ccccc2)cc1
active: [14] 15.4 µM | [15] 3.44 µM | [16] 4.86 µM
inactive: [1] | [17] | [3] | [7] | [8] | [9] | [12] | [18] | [13]

O.O.O.O=C([O-])[C@H]([O-])[C@@H]([O-])C(=O)[O-].O=C([O-])[C@H]([O-])[C@@H]([O-])C(=O)[O-].[K+].[K+].[Sb+3].[Sb+3]
inactive: [1] | [17] | [6] | [7] | [8] | [12] | [13] | [14] | [15] | [16]
active: [10] 48.8 µM

CCOP(=S)(OCC)SC(CCl)N1C(=O)c2ccccc2C1=O (configuration not stated)
inactive: [1] | [17] | [4] | [5] | [6] | [7] | [9] | [10] | [11] | [19] | [13] | [14] | [15] | [16]

COP(=O)(OC)Oc1ccc([N+](=O)[O-])cc1
inactive: [1] | [2] | [3] | [4] | [5] | [6] | [7] | [8] | [9] | [11] | [12] | [19] | [13] | [14] | [15] | [16]

CCCCC(CC)COC(=O)c1ccccc1C(=O)OCC(CC)CCCC (configuration not stated)
inactive: [1] | [17] | [4] | [5] | [6] | [7] | [8] | [9] | [10] | [11] | [18] | [19] | [13] | [14] | [15] | [16]

S=C=NCCc1ccccc1
inactive: [17] | [4] | [7] | [8] | [9] | [10] | [11] | [19] | [14] | [15]
active: [1] 49.1 µM | [20] 48.7 µM | [16] 61.3 µM

CCCCc1ccccc1
inactive: [1] | [2] | [3] | [4] | [5] | [6] | [7] | [8] | [10] | [11] | [12] | [19] | [13] | [14] | [15] | [16]

CC[C@H](C)[C@H]1O[C@]2(C=C[C@@H]1C)C[C@@H]1C[C@@H](C/C=C(\C)[C@@H](O[C@H]3C[C@H](OC)[C@@H](O[C@H]4C[C@H](OC)[C@@H](NC)[C@H](C)O4)[C@H](C)O3)[C@@H](C)/C=C/C=C3\CO[C@@H]4[C@H](O)C(C)=C[C@@H](C(=O)O1)[C@]34O)O2
inactive: [8] | [19] | [16]
active: [1] 12.3 µM | [2] 11 µM | [3] 13.8 µM | [4] 12.3 µM | [5] 5.49 µM | [6] 8.71 µM | [7] 15.5 µM | [9] 17.4 µM | [10] 15.4 µM | [11] 17.2 µM | [12] 10.9 µM | [13] 48.6 µM | [14] 12.2 µM | [15] 13.7 µM

Nc1cc(Cl)ccc1Cl
inactive: [1] | [3] | [4] | [5] | [6] | [7] | [8] | [10] | [11] | [19] | [13] | [14] | [15] | [16]
